A short description of test [1]: qHTS assay for small molecules that induce genotoxicity in human embryonic kidney cells expressing luciferase-tagged ATAD5 (AID 651632). Further: nearly all actives have a fitted effect of over 15% in size. The gist of the method: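 Genotoxicity read-out via ATAD5-luciferase: HEK293T cells, 16 hr compound incubation at 37C, Amplite detection.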
On the technique in general: Quantitative high-throughput screening tests each substance at several concentrations.

A short description of test [2]: qHTS assay for small molecule disruptors of the mitochondrial membrane potential - cell viability (AID 720634; calls by dose curve;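 further: human HepG2 liver cancer cells; series mostly up to about 83 µM; nearly all actives have a fitted effect of over 20% in size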). The essentials: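 Human hepatoma HepG2 cells were treated for 1 hr with test chemicals, then given m-MPI dye and CellTiter-Glo. Cell viability reflects luminescence proportional to cellular ATP.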
Test [3] is described as follows: qHTS assay to test for compound auto fluorescence at 535 nm (green) in HepG2 cells (AID 720675).
The nature of test [4]: qHTS assay to test for compound auto fluorescence at 535 nm (green) in HEK293 cells (AID 720680).
A short description of test [5]: qHTS assay to test for compound auto fluorescence at 460 nm (blue) in HEK293 cell free culture (AID 720681). The essentials:
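Test compounds were pinned into cell-free culture medium (DMEM with 10% FBS) and fluorescence was read directly at Ex/Em 405/460 nm. Signals were expressed as fluorescence equivalents of triamterene, with DMSO vehicle as control.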

Test [6] is described as follows: qHTS assay to test for compound auto fluorescence at 535 nm (green) in HEK293 cell free culture (AID 720682). The essentials: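 Measurement is a direct plate read of green fluorescence (485 nm in, 535 nm out) after compound addition to serum-supplemented DMEM lacking cells, with fluorescein used to express intensities.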
Test [7] can be described thus: qHTS assay to test for compound auto fluorescence at 590 nm (red) in HEK293 cell free culture (AID 720683). The essentials: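 Tox21 10K library compounds were pinned into cell-free DMEM with 10% FBS and fluorescence was read at excitation 540 nm. Activity is expressed as Rose Bengal sodium equivalency.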
Test [8] can be described thus: qHTS assay to test for compound auto fluorescence at 590 nm (red) in HepG2 cell free culture (AID 720684). The essentials:
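Red fluorescence (540 nm excitation, 590 nm emission) was measured after compound transfer into cell-free MEM supplemented with 10% FBS. Values are equivalencies against Rose Bengal sodium.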

Test [9] in a line: qHTS assay to test for compound auto fluorescence at 460 nm (blue) in HepG2 cell free culture (AID 720685). The essentials:
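Compound (23 nL) or DMSO pinned into cell-free MEM with 10% FBS; blue fluorescence read at 405/460 nm excitation/emission, expressed as auto-fluorescence equivalency to triamterene.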

Test [10] in a line: qHTS assay for identifying genotoxic compounds that show differential cytotoxicity against isogenic chicken DT40 cell lines with known DNA damage response pathways - Rad54/Ku70 mutant cell line (AID 743015). Further: nearly all actives have a fitted effect of over 60% in size. Further: potency means the concentration at half of the fitted maximal effect.
Test [11] in a line: qHTS assay to identify small molecule antagonists of the thyroid receptor (TR) signaling pathway (AID 743065). Further: nearly all actives have a fitted effect of over 55% in size. Further: potency means the concentration at half of the fitted maximal effect. The essentials: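 GH3.TRE-Luc rat pituitary cells carrying two TR response elements driving luciferase were plated for 4 h, given compound plus 1 nM T3 (final), and incubated 23.5 h at 37 C. ONE-Glo luminescence measured reporter inhibition; CellTiter-Fluor fluorescence tracked cytotoxicity.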

The nature of test [12]: qHTS assay to identify small molecule antagonists of the estrogen receptor alpha (ER-alpha) signaling pathway using the BG1 cell line - cell viability counter screen (AID 743081).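 Further: compound given together with 17beta-estradiol as the ER stimulus; series mostly up to about 70 µM; nearly all actives have a fitted effect of over 45% in size.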
Another test concerns the target Aromatase (Homo sapiens) (UniProt P11511). Briefly: qHTS assay to identify aromatase inhibitors (AID 743083). Further: series mostly up to about 70 µM; nearly all actives have a fitted effect of over 55% in size.
The nature of test [13]: qHTS assay to identify aromatase inhibitors - cell viability counter screen (AID 743084).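 Further: cells stimulated with testosterone during compound exposure; nearly all actives have a fitted effect of over 55% in size.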
Test [14] deals with Aryl hydrocarbon receptor (Homo sapiens) (UniProt P35869). The test can be described thus: qHTS assay to identify small molecule that activate the aryl hydrocarbon receptor (AhR) signaling pathway (AID 743085). Further: nearly all actives have a fitted effect of over 15% in size. Further: potency means the concentration at half of the fitted maximal effect. The gist of the method: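 24 h compound exposure, 37C, HepG2-derived HG2L7.5c1 cells with DRE-responsive luciferase. Readouts: fluorescence viability, then luminescence at room temperature after 30 min.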

A short description of test [15]: qHTS assay to identify small molecule that activate the aryl hydrocarbon receptor (AhR) signaling pathway - cell viability counter screen (AID 743086).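 Further: HepG2 liver cells carrying the AhR DRE luciferase reporter; series mostly up to about 70 µM; nearly all actives have a fitted effect of over 45% in size.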 The gist of the method: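 HepG2-AhR-luc (HG2L7.5c1) cells, 4000/well, were preincubated 5 h at 37C, exposed to compound in qHTS format for 24 hr at 37C, then given CellTiter-Fluor for 30 min; viability was read as fluorescence in the reporter wells.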

Test [16] in a line: qHTS assay to identify small molecule phospholipidosis (PLD) inducers (AID 1259344; active means well fitted curve in the direction sought with a large enough effect; an effect the other way counts as inactive or inconclusive). The essentials:
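HepG2 cells on collagen I, attached 4 h at 37 C, were co-treated with compound and LipidTOX Red dye for 24 h at 37 C, then fixed with paraformaldehyde plus Hoechst 33342 and imaged by high-content microscopy for phospholipid accumulation.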

A short description of test [17]: qHTS assay for small molecules that induce genotoxicity in human embryonic kidney cells expressing luciferase-tagged ATAD5 - cell viability (AID 651634; calls by dose curve; further: nearly all actives have a fitted effect of over 25% in size). The gist of the method: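 Live-cell protease activity (CellTiter-Fluor, fluorescence) indicates viability. HEK293T cells with luciferase-tagged ATAD5; 15.5 hr compound treatment at 37C.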
Test [18] can be described thus: qHTS assay to identify small molecule antagonists of the androgen receptor (AR) signaling pathway using the MDA cell line - cell viability counter screen (AID 743041; further: nearly all actives have a fitted effect of over 45% in size). The essentials: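 MDA-kb2 AR-luc human breast carcinoma cells (MMTV-luciferase, AR/GR responsive) were treated with compounds plus R1881 agonist for 16 h at 37 °C. Viability was read as CellTiter-Fluor fluorescence in the same wells as the reporter assay.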

Drawing on PubChem BioAssay (Tox21), this text covers Potency and outcome for 12 compounds.

Results filed as inconclusive are left out. Activity calls are given as the source filed them. Unless noted, the call rests on the fitted dose curve; in most records, active means well fitted curve in the direction sought with a large enough effect in the repeat runs; inconclusive means weak or mixed curves; inactive means no such curve, though single readings can be large; an effect the other way counts as inactive or inconclusive.

Aromatase (Homo sapiens), sequence (P11511 whole entry, looked up): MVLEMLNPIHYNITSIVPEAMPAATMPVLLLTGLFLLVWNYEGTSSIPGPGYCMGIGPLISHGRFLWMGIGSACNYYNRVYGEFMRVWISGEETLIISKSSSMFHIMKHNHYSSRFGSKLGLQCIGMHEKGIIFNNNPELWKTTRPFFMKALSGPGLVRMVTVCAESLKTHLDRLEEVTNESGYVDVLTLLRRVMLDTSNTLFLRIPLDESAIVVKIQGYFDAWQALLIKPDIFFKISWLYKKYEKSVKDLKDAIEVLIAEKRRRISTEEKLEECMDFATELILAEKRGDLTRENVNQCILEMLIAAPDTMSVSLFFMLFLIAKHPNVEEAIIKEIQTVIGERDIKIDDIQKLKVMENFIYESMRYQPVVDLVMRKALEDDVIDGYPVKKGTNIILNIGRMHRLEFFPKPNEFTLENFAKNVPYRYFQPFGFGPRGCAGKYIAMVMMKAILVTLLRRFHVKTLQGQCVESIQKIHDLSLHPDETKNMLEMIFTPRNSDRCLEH
Aryl hydrocarbon receptor (Homo sapiens), sequence (P35869 whole entry, looked up): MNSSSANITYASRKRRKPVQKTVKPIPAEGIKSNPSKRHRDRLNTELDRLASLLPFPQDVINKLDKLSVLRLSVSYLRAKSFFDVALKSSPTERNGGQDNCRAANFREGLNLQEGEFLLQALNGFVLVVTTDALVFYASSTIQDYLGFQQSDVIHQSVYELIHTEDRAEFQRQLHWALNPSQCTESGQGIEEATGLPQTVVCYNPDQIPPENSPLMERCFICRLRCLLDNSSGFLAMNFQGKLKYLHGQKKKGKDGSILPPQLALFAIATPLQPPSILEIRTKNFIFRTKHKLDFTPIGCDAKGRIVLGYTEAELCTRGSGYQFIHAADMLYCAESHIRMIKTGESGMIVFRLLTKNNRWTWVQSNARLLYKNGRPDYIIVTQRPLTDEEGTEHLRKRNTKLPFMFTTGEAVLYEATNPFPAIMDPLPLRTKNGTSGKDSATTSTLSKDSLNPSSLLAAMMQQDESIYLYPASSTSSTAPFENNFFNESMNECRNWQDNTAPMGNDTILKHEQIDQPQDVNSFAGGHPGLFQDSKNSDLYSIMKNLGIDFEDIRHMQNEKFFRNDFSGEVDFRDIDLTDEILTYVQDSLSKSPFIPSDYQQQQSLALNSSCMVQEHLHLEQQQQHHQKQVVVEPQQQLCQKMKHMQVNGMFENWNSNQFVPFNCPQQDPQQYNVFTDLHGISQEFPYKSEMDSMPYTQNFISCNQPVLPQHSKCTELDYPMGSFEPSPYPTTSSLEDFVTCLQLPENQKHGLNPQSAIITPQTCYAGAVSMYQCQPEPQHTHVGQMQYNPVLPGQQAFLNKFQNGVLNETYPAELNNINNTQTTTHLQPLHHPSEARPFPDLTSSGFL

As to `c1ccc(C2(N3CCCC3)CCCCC2)cc1`, the Potency entry in test [1], in [2], in test [3], in [4], in test [5] and in [6] was “inactive” in each case. Further, the Potency result (in [9]; in test [12]; in the test with Aromatase (Homo sapiens); in test [13]; in test [15]; in [16]) was “inactive” in each case. Further, the outcome in [7] and in [8] was inactive. The Potency was 7.5 µM (active) in [10], 13.3 µM (active) in [11] and 26.6 µM (active) in test [14].

In the case of `COc1ccc(OC)c([C@@H](O)[C@H](C)N)c1`, the Potency result in test [1], in [17], in [2], in test [3], in test [4] and in test [5] was “inactive” each time. For the same compound, the Potency result in [6], in [9], in test [10], in [18], in test [11] and in test [12] was “inactive” throughout. Besides, the Potency entry (with Aromatase (Homo sapiens); in test [13]; in test [14]; in [15]; in test [16]) was “inactive” in each case. Further, the compound was called inactive in [7] and in [8].

For `CCCC(C)C1(CC)C(=O)NC(=O)NC1=O` (stereo not drawn), the Potency entry in test [1], in test [17], in test [2], in test [3], in test [4] and in [5] was “inactive” each time. Also, the Potency result in [6], in test [9], in [10], in [18], in [11] and in test [12] was “inactive” throughout. Besides, the Potency entry (with Aromatase (Homo sapiens); in test [13]; in [14]; in test [15]; in [16]) was “inactive” each time. Further, the call in test [7] and in test [8] was inactive.

Turning to `NCC[C@H](O)C(=O)N[C@@H]1C[C@H](N)[C@@H](O[C@H]2O[C@H](CN)[C@@H](O)[C@H](O)[C@H]2N)[C@H](O[C@@H]2O[C@H](CO)[C@@H](O)[C@H]2O)[C@H]1O`, the Potency result in test [1], in test [17], in test [2], in test [3], in test [4] and in [5] was “inactive” in each case. The Potency entry in test [6], in test [9], in test [10], in [18], in test [11] and in [12] was “inactive” each time. The Potency result (with Aromatase (Homo sapiens); in test [13]; in [14]; in test [15]; in test [16]) was “inactive” throughout. The call in [7] and in test [8] was inactive.

As for `CCCCCCCCCC(=O)O[C@H]1CC[C@H]2[C@@H]3CCC4=CC(=O)CC[C@]4(C)[C@H]3CC[C@]12C`, the Potency entry in test [1], in test [17], in test [2], in [3], in [4] and in test [5] was “inactive” in each case. In addition, the Potency entry in test [6], in [9], in [10], in [18], in test [11] and in [12] was “inactive” in each case. Moreover, the Potency entry (with Aromatase (Homo sapiens); in test [13]; in test [14]; in test [15]; in test [16]) was “inactive” throughout. Moreover, the call in [7] and in test [8] was inactive.

On to `C=CCN1CC[C@]23c4c5ccc(O)c4O[C@H]2[C@@H](O)C=C[C@H]3[C@H]1C5`, for which the Potency entry in test [1], in test [17], in test [2], in test [3], in [4] and in test [5] was “inactive” in each case. Further, the Potency entry in [6], in test [9], in test [10], in [18], in test [11] and in test [12] was “inactive” throughout. Further, the Potency result (in the test with Aromatase (Homo sapiens); in test [13]; in test [14]; in test [15]; in [16]) was “inactive” in each case. In addition, the compound was classed as inactive in [7] and in [8].

`CC1(C)[C@H](C=C(Cl)Cl)[C@H]1C(=O)OCc1c(F)c(F)cc(F)c1F`: the Potency entry in test [1], in test [17], in test [2], in test [3], in [4] and in test [5] was “inactive” each time. The Potency result in test [6], in test [9], in test [10], in test [18], in test [11] and in test [12] was “inactive” throughout. Further, the Potency result (with Aromatase (Homo sapiens); in [13]; in test [14]; in test [15]; in test [16]) was “inactive” each time. In addition, the compound was called inactive in test [7] and in [8].

On to `O[C@H]1[C@H]2[C@H](O)CCCN2C[C@H]1O`, for which the Potency result in test [1], in [17], in test [2], in test [3], in test [4] and in test [5] was “inactive” in each case. For the same compound, the Potency entry (in test [6]; in [9]; in test [10]; in test [18]; in test [11]; with Aromatase (Homo sapiens)) was “inactive” in each case. Besides, the Potency result in test [13], in test [14], in test [15] and in [16] was “inactive” in each case. Further, the call in test [7] and in test [8] was inactive.

As for `Clc1ccc2c(c1)C(c1ccccc1)=NCc1nncn1-2`, the Potency result in [1], in test [17], in test [2], in test [3], in [4] and in [5] was “inactive” throughout. Further, the Potency result in [6], in test [9], in test [10], in test [18], in test [11] and in test [12] was “inactive” in each case. The Potency entry (in the test with Aromatase (Homo sapiens); in [13]; in [14]; in test [15]; in [16]) was “inactive” each time. For the same compound, the outcome in test [7] and in test [8] was inactive.

Consider `C[C@]12C=CC(=O)C=C1CC[C@@H]1[C@@H]2CC[C@]2(C)OC(=O)CC[C@@H]12`, for which the Potency result in [1], in test [17], in test [2], in test [3], in test [4] and in [5] was “inactive” throughout. In addition, the Potency result in [6], in test [9], in test [10], in test [18], in test [11] and in test [12] was “inactive” each time. The Potency result (with Aromatase (Homo sapiens); in test [13]; in [14]; in test [15]; in test [16]) was “inactive” in each case. Moreover, the result in test [7] and in [8] was inactive.

On to `CCC1(CC)C(=O)NC(=O)N(C)C1=O`, for which the Potency result in [17], in test [2], in test [3], in test [4], in test [5] and in test [6] was “inactive” throughout. For the same compound, the Potency result (in test [9]; in test [10]; in test [11]; in test [12]; with Aromatase (Homo sapiens); in [13]) was “inactive” in each case. Further, the Potency result in test [14], in test [15] and in test [16] was “inactive” each time. In addition, the result in [7] and in test [8] was inactive.

`CC(Cc1ccccc1)NC=O` (stereo not drawn): the Potency result in [1], in [17], in [2], in [3], in [4] and in test [5] was “inactive” throughout. Further, the Potency result in [6], in test [9], in [10], in test [18], in test [11] and in test [12] was “inactive” each time. For the same compound, the Potency result (with Aromatase (Homo sapiens); in [13]; in test [14]; in [15]; in test [16]) was “inactive” throughout. Besides, the compound was classed as inactive in test [7] and in test [8].
